# This is part of a sample that, as a whole, favours compounds with a hit. Of some 83,000 tested, about 20% had one in any assay.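 Growth was measured after 48 h exposure to one concentration of compound in 96-well plates. Values under 10 count as active.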 A number with no mark means an inactive call. Active and inactive are the calls of the source.
# What was measured:
# Assay in all cases: NCI-60 one-dose screen, 48 h (100 = growth as untreated, 0 = no growth, -100 = all killed)
# NCI-H23 lung = settings: 10 µM unless noted
# NCI-H322M lung = settings: 10 µM unless noted
# HOP-62 NSCLC = settings: 10 µM unless noted
# NCI-H460 lung = settings: 10 µM unless noted
# HOP-92 NSCLC = settings: 10 µM unless noted
# A549/ATCC NSCLC = settings: 10 µM unless noted
# 786-0 renal = settings: 10 µM unless noted
# COLO 205 colon = settings: 10 µM unless noted
# DU-145 prostate = settings: 10 µM unless noted
# K-562 leukemia = settings: 10 µM unless noted
# MALME-3M melanoma = settings: 10 µM unless noted
# MDA-MB-231 breast = settings: 10 µM unless noted
# RXF 393 renal = settings: 10 µM unless noted
# SF-268 CNS = settings: 10 µM unless noted
# SF-295 CNS = settings: 10 µM unless noted
# SF-539 CNS = settings: 10 µM unless noted
# UACC-257 melanoma = settings: 10 µM unless noted
# M14 melanoma = settings: 10 µM unless noted
# NCI-H522 lung = settings: 10 µM
SMILES,growth (NCI-H23 lung),growth (NCI-H322M lung),growth (HOP-62 NSCLC),growth (NCI-H460 lung),growth (HOP-92 NSCLC),growth (A549/ATCC NSCLC),growth (786-0 renal),growth (COLO 205 colon),growth (DU-145 prostate),growth (K-562 leukemia),growth (MALME-3M melanoma),growth (MDA-MB-231 breast),growth (RXF 393 renal),growth (SF-268 CNS),growth (SF-295 CNS),growth (SF-539 CNS),growth (UACC-257 melanoma),growth (M14 melanoma),growth (NCI-H522 lung)
Cc1ccc2nc(NC(=O)CSC(=S)N3CCN(Cc4ccccc4)CC3)sc2c1,1.13% (active),-71.8% (active),-59.1% (active),-70.9% (active),-55.4% (active),1.71% (active),-21.1% (active),-63.3% (active),-96.9% (active),11.8%,-58% (active),-7.45% (active),-58% (active),-14.9% (active),-13.1% (active),1.99% (active),-63.4% (active),-56.7% (active),–
COc1ccc(-c2c(-c3cc4c(c(OC)c3OC)OCO4)noc2N)cc1,42.5%,54.2%,35.7%,13.2%,15.3%,24.1%,38.4%,-2.51% (active),12.2%,16.1%,56.7%,48.7%,-13.6% (active),45.8%,2.69% (active),1.11% (active),66.8%,12.6%,–
COc1ccc(-c2cc(=O)oc3c4c(ccc23)OCN(Cc2ccc(F)cc2)C4)cc1,41.2%,75.9%,80%,61.8%,47.8%,69.6%,65.7%,64.2%,73.4%,24.3%,77.1%,58.9%,57%,82%,27.3%,74.7%,39.6%,54.6%,–
Cc1c(C(=O)Nc2nc(-c3ccccc3)cs2)nnn1-c1ccccc1Br,28.7% [50 µM],79.5% [50 µM],94.7% [50 µM],45.2% [50 µM],57.4% [50 µM],30.9% [50 µM],66.7% [50 µM],42.3% [50 µM],51.8% [50 µM],20.3% [50 µM],17.5% [50 µM],44% [50 µM],76.4% [50 µM],61.5% [50 µM],31.2% [50 µM],63.8% [50 µM],13.2% [50 µM],43.1% [50 µM],–
O=c1c2c(=NCCN3CCCC3)cc3c(=O)n(CCCN4CCOCC4)c(=O)c4c(-c5ccc(CN6CCCC6)cc5)cc(c(O)n1CCCN1CCOCC1)c2c4-3,-70.9% (active),-29.6% (active),-21.3% (active),-62.9% (active),-16.4% (active),-16.2% (active),-42% (active),-60.4% (active),-26.7% (active),-21.1% (active),-70.1% (active),-46.6% (active),-79.4% (active),-33.1% (active),-12.5% (active),-78.8% (active),-27.1% (active),-78.7% (active),–
Cc1ccccc1-n1nnc(C(=O)Nc2nc(-c3ccccc3)c(-c3ccccc3)s2)c1C,76.3% [50 µM],84.4% [50 µM],84.8% [50 µM],73.2% [50 µM],62.3% [50 µM],65.4% [50 µM],87.4% [50 µM],92.8% [50 µM],87.6% [50 µM],53.5% [50 µM],80% [50 µM],85.3% [50 µM],69% [50 µM],69.6% [50 µM],80.6% [50 µM],77.1% [50 µM],61.5% [50 µM],78.7% [50 µM],–
Cl.Fc1c[c-]c(-c2ccccn2)c(F)c1.[Pt].c1ccc([PH+](CC[PH+](c2ccccc2)c2ccccc2)c2ccccc2)cc1,-77.2% (active),-98.8% (active),-65.8% (active),-75.3% (active),-77.4% (active),-52.9% (active),-79.4% (active),–,-99.6% (active),-11.4% (active),-87.2% (active),-74.2% (active),-84.4% (active),-57.7% (active),-88% (active),-94.6% (active),-59.1% (active),-84.7% (active),-58.4% (active)
COc1cccc(OC)c1OC(=O)c1ccccc1,100%,109%,110%,102%,82.5%,96.5%,106%,–,119%,105%,106%,–,109%,111%,79.5%,99.1%,99.5%,109%,95.5%

# — PubChem BioAssay (NCI)
